Laboratory results: PubChem BioAssay (NCI)
Compounds without any hit were thinned out: in the full panel of roughly 79,000, 15% have a hit. Active and inactive are the calls of the source. Rule as the data show it: active = growth inhibition above about 70%; inactive = the rest.

Columns and labels:
[1] = NCI Yeast Anticancer Drug Screen. Data for the wt1 strain (AID 149);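 also: 0% = growth of vehicle-treated wt1 cultures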; conditions: S. cerevisiae wt1 strain (SPY 50644) growth inhibition, hits give high values
How it was run: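 Vehicle-normalised growth inhibition; strain wt1; compound exposure.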

[2] = NCI Yeast Anticancer Drug Screen. Data for the rad50EPP+ strain (AID 151);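 also: 0% = growth of vehicle-treated control cultures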; conditions: S. cerevisiae rad50 mutant strain, hits give high values
How it was run: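 Strain rad50EPP+; compound exposure; % growth inhibition vs vehicle.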

[3] = NCI Yeast Anticancer Drug Screen. Data for the mgt1 strain (AID 153); conditions: S. cerevisiae mgt1 mutant growth inhibition, hits give high values
How it was run: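 Read-out: yeast growth inhibition vs vehicle control. Strain mgt1, drawn from a panel altered in DNA damage repair or cell cycle control.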

[4] = NCI Yeast Anticancer Drug Screen. Data for the rad50 strain (AID 155);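 also: 0% = growth of vehicle-only cultures of the same strain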; conditions: S. cerevisiae rad50 strain growth inhibition, hits give high values
How it was run: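 A DNA repair-deficient yeast mutant serves as the test organism; compound-induced growth inhibition is calculated against vehicle-treated cells.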

[5] = NCI Yeast Anticancer Drug Screen. Data for the mec2-1 strain (AID 157); conditions: S. cerevisiae mec2-1 strain, hits give high values
How it was run: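 Cells of the genetically defined mec2-1 yeast strain are incubated with test compound. Inhibition of growth is calculated against vehicle-treated controls.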

[6] = NCI Yeast Anticancer Drug Screen. Data for the rad14 strain (AID 159);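 also: 0% = growth of vehicle-treated control cultures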; conditions: S. cerevisiae rad14 strain growth inhibition, hits give high values
How it was run: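 Vehicle-treated cultures served as the baseline for growth inhibition of a DNA repair-mutant yeast strain exposed to each compound.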

[7] = NCI Yeast Anticancer Drug Screen. Data for the sgs1 mgt1 strain (AID 161);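 also: 0% = growth of cultures given vehicle only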; conditions: S. cerevisiae sgs1 mgt1 strain, hits give high values
How it was run: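 Test agents were incubated with a DNA-repair-mutant yeast strain. Growth was then read and compared against vehicle-treated controls.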

[8] = NCI Yeast Anticancer Drug Screen. Data for the CLN2oe strain (AID 163);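 also: 0% = growth of vehicle-only control cultures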; conditions: S. cerevisiae CLN2oe strain, hits give high values
How it was run: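 Strain altered in cell-cycle control, incubated with compound; growth compared to solvent-treated controls.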

[9] = NCI Yeast Anticancer Drug Screen. Data for the cln2 rad14 strain (AID 165);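 also: 0% = growth equal to vehicle treated cultures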; conditions: S. cerevisiae cln2 rad14 strain, hits give high values
How it was run: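 The screen exposed genetically defined yeast (cln2 rad14) to test compounds and scored growth inhibition relative to vehicle-treated controls.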

[10] = NCI Yeast Anticancer Drug Screen. Data for the wt2 strain (AID 169);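 also: 0% = growth of vehicle-treated yeast cultures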; conditions: S. cerevisiae wt2 strain growth inhibition, hits give high values
How it was run: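 Steps: yeast strain treated with compound; growth recorded; inhibition calculated relative to cultures given vehicle alone.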

[11] = NCI Yeast Anticancer Drug Screen. Data for the mlh1 strain (AID 171);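 also: 0% = growth of vehicle-treated control cultures of the same strain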; conditions: S. cerevisiae mlh1 strain growth inhibition, hits give high values
How it was run: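 Yeast screen: mutant strain plus compound, growth scored against vehicle control wells.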

[12] = NCI Yeast Anticancer Drug Screen. Data for the sgs1 strain (AID 173);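 also: 0% = growth of vehicle-only control cultures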; conditions: S. cerevisiae sgs1 mutant, hits give high values
How it was run: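 Inhibition of yeast growth served as the measure. The mutant strain was treated with each compound, and growth was normalised to cultures receiving vehicle alone.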

[13] = NCI Yeast Anticancer Drug Screen. Data for the mlh1 rad18 strain (AID 175); conditions: S. cerevisiae mlh1 rad18 strain growth inhibition, hits give high values
How it was run: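 Compound-treated yeast growth, normalised to vehicle controls. Strain bears defined DNA repair mutations.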

[14] = NCI Yeast Anticancer Drug Screen. Data for the rad18 strain (AID 177); conditions: S. cerevisiae rad18 mutant growth inhibition, hits give high values
How it was run: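 Inhibition values reflect reduced yeast growth compared with vehicle-treated controls, using a strain engineered with a DNA damage repair defect.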

[15] = NCI Yeast Anticancer Drug Screen. Data for the rad52 strain (AID 147);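 also: 0% = growth of vehicle-treated control cultures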; conditions: S. cerevisiae rad52 mutant growth inhibition, hits give high values
How it was run: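 Genetically altered yeast (DNA damage repair defect) treated with compound; inhibition calculated relative to vehicle.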

[16] = NCI Yeast Anticancer Drug Screen. Data for the bub3 strain (AID 167); conditions: S. cerevisiae bub3 mutant strain, hits give high values
How it was run: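 Inhibition values come from growth of compound-treated mutant yeast normalised to vehicle-treated controls.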

[17] = at 5.0 µM (retest, dose inferred, filed as 0.5)
[18] = at 50.0 µM (retest, dose inferred, filed as 5.0)

Measured: growth inhibition

CC[N+]1(C)CCC(O)(c2ccc(OC)cc2)C(C(=O)c2ccc(OC)cc2)C1 (stereo not drawn)
active: [7]; [17] 87% | [7]; [18] 95% | [9]; [17] 86% | [9]; [18] 97%
inactive: [1]; at 1.2 µM -69% | [1]; at 3.7 µM -76% | [1]; at 11.0 µM -72% | [1]; at 33.0 µM -62% | [1]; at 100.0 µM -58% | [2]; at 1.2 µM -32% | [2]; at 3.7 µM -32% | [2]; at 11.0 µM -38% | [2]; at 33.0 µM -35% | [2]; at 100.0 µM -23% | [3]; at 1.2 µM -39% | [3]; at 3.7 µM -52% | [3]; at 11.0 µM -54% | [3]; at 33.0 µM -54% | [3]; at 100.0 µM -44% | [4]; at 1.2 µM -24% | [4]; at 3.7 µM -19% | [4]; [17] 24% | [4]; at 11.0 µM -37% | [4]; at 33.0 µM -21% | [4]; [18] 28% | [4]; at 50.0 µM -1.2% | [4]; at 100.0 µM -30% | [5]; at 1.2 µM -63% | [5]; at 3.7 µM -56% | [5]; [17] 7% | [5]; at 11.0 µM -69% | [5]; at 33.0 µM -61% | [5]; [18] 23% | [5]; at 50.0 µM 14.8% | [5]; at 100.0 µM -74% | [6]; at 1.2 µM 6% | [6]; at 3.7 µM 0% | [6]; at 11.0 µM -33% | [6]; at 33.0 µM -3% | [6]; at 100.0 µM -27% | [7]; at 50.0 µM -4.7% | [8]; at 1.2 µM -13% | [8]; at 3.7 µM -3% | [8]; at 11.0 µM -14% | [8]; at 33.0 µM -4% | [8]; at 100.0 µM -20% | [9]; at 50.0 µM 20.1% | [10]; at 1.2 µM -21% | [10]; at 3.7 µM -15% | [10]; at 11.0 µM -14% | [10]; at 33.0 µM -16% | [10]; at 100.0 µM -22% | [11]; at 1.2 µM -78% | [11]; at 3.7 µM -64% | [11]; at 11.0 µM -16% | [11]; at 33.0 µM -55% | [11]; at 100.0 µM -62% | [12]; at 1.2 µM -10% | [12]; at 3.7 µM -37% | [12]; at 11.0 µM -49% | [12]; at 33.0 µM -44% | [12]; at 100.0 µM -50% | [13]; [17] 25% | [13]; [18] 29% | [13]; at 50.0 µM 6.75% | [14]; at 1.2 µM -7% | [14]; at 3.7 µM -17% | [14]; at 11.0 µM -13% | [14]; at 33.0 µM -23% | [14]; at 100.0 µM -23%

CC1=C(SCc2ccccc2)C(=O)c2ccccc2C1=O
inactive: [15]; at 1.2 µM -28% | [15]; at 3.7 µM -24% | [15]; at 11.0 µM 4% | [3]; at 1.2 µM -74% | [3]; at 3.7 µM -64% | [3]; at 11.0 µM -51% | [3]; at 33.0 µM 43% | [4]; at 1.2 µM -12% | [4]; at 3.7 µM -22% | [4]; at 11.0 µM 8% | [4]; at 50.0 µM 68.9% | [5]; at 1.2 µM -78% | [5]; at 3.7 µM -69% | [5]; at 11.0 µM -68% | [5]; at 50.0 µM 51.1% | [6]; at 1.2 µM -32% | [6]; at 3.7 µM -37% | [6]; at 11.0 µM -35% | [7]; [17] -23% | [7]; [18] 34% | [8]; at 1.2 µM -44% | [8]; at 3.7 µM -22% | [8]; at 11.0 µM -27% | [8]; at 33.0 µM 63% | [9]; [17] 44% | [9]; [18] 53% | [9]; at 50.0 µM 46.2% | [16]; at 1.2 µM -14% | [16]; at 3.7 µM -17% | [16]; [17] 20% | [16]; at 11.0 µM 26% | [16]; [18] 64% | [10]; at 1.2 µM -19% | [10]; at 3.7 µM -40% | [10]; at 11.0 µM -10% | [11]; at 1.2 µM -43% | [11]; at 3.7 µM -29% | [11]; at 11.0 µM -19% | [11]; at 33.0 µM 62% | [12]; at 1.2 µM -53% | [12]; at 3.7 µM -56% | [12]; at 11.0 µM -29% | [14]; at 1.2 µM -23% | [14]; at 3.7 µM -46% | [14]; at 11.0 µM -27%
active: [15]; at 33.0 µM 81% | [15]; at 100.0 µM 90% | [3]; at 100.0 µM 89% | [4]; [17] 99% | [4]; at 33.0 µM 81% | [4]; [18] 91% | [4]; at 100.0 µM 87% | [5]; [17] 98% | [5]; at 33.0 µM 74% | [5]; [18] 92% | [5]; at 100.0 µM 90% | [6]; at 33.0 µM 85% | [6]; at 100.0 µM 92% | [7]; at 50.0 µM 71.3% | [8]; at 100.0 µM 80% | [16]; at 33.0 µM 84% | [16]; at 50.0 µM 79% | [16]; at 100.0 µM 90% | [10]; at 33.0 µM 75% | [10]; at 100.0 µM 92% | [11]; at 100.0 µM 89% | [12]; at 33.0 µM 76% | [12]; at 100.0 µM 90% | [13]; [17] 99% | [13]; [18] 92% | [13]; at 50.0 µM 73.5% | [14]; at 33.0 µM 79% | [14]; at 100.0 µM 90%

Nc1cc(N)c(N=Nc2cccc3c(S(=O)(=O)O)cccc23)cc1N=Nc1cc([N+](=O)[O-])ccc1O
active: [7]; [18] 84% | [9]; [18] 92% | [16]; [18] 79% | [16]; at 50.0 µM 70.8%
inactive: [15]; at 1.2 µM 32% | [15]; at 3.7 µM 26% | [15]; at 11.0 µM 17% | [15]; at 33.0 µM -23% | [15]; at 100.0 µM 56% | [2]; at 1.2 µM -11% | [2]; at 3.7 µM 3% | [2]; at 11.0 µM -4% | [2]; at 33.0 µM -4% | [2]; at 100.0 µM 38% | [3]; at 1.2 µM -19% | [3]; at 3.7 µM 8% | [3]; at 11.0 µM 9% | [3]; at 33.0 µM 12% | [3]; at 100.0 µM 65% | [4]; at 1.2 µM 15% | [4]; at 3.7 µM 10% | [4]; [17] 46% | [4]; at 11.0 µM 8% | [4]; at 33.0 µM 6% | [4]; [18] 61% | [4]; at 50.0 µM 38.5% | [4]; at 100.0 µM 54% | [5]; at 1.2 µM 1% | [5]; at 3.7 µM -11% | [5]; [17] 64% | [5]; at 11.0 µM -11% | [5]; at 33.0 µM -17% | [5]; [18] 69% | [5]; at 50.0 µM 4.9% | [5]; at 100.0 µM 17% | [6]; at 1.2 µM -17% | [6]; at 3.7 µM -22% | [6]; at 11.0 µM -19% | [6]; at 33.0 µM -18% | [6]; at 100.0 µM 47% | [7]; [17] -10% | [7]; at 50.0 µM 26.4% | [9]; [17] 33% | [9]; at 50.0 µM 42.5% | [16]; at 1.2 µM -6% | [16]; at 3.7 µM 6% | [16]; [17] 19% | [16]; at 11.0 µM 10% | [16]; at 33.0 µM 0% | [16]; at 100.0 µM 53% | [10]; at 1.2 µM -14% | [10]; at 3.7 µM -11% | [10]; at 11.0 µM -26% | [10]; at 33.0 µM 6% | [10]; at 100.0 µM 47% | [11]; at 1.2 µM -15% | [11]; at 3.7 µM -21% | [11]; at 11.0 µM -15% | [11]; at 33.0 µM -18% | [11]; at 100.0 µM 23%
